According to PubChem BioAssay AID720596 (The Scripps Research Institute Molecular Screening Center, 2013):
The whole screen tested about 370,000 compounds, of which about 1,600 (0.43%) were called active. Shown is part of a subset that was picked to be rich in actives. A number with no mark means an inactive call. Rule as the data show it: active = inhibition above about 24%; inactive = the rest.

These molecules were tested against Major prion protein (Homo sapiens) (UniProt P04156) (assay: reduces human prion protein on the cell surface, primary screen, cell-based, TR-FRET (AID 720596; also: 0% = median of the test wells and 100% = reference compound wells)). Conditions: cell surface PrPC, TR-FRET read-out; at 13.8 µM; hits give high values.
`COc1ccc(NC(=O)COC(=O)CNC(=O)C2CCCCC2)cc1` was tested, and the inhibition was 31.5% (active). `COc1ccc(C[C@H]2CN3C(=NC[C@H]3C)N2CCNC(=O)CCC2CCCCC2)cc1` showed an inhibition of -0.91%. Work on `COc1cc2c(cc1OC)C(=O)NCC(C)(C)O2` yielded an inhibition of 6.88%. Work on `Cc1nnc(NC(=O)CSc2nc(C3CCCCC3)nc3ccccc23)s1` yielded an inhibition of 2.15%. `Cc1ccc(Oc2cnn(-c3ccccc3)c(=O)c2Br)cc1` was tested, and the inhibition was 32.8% (active). For `C=CCNC(=O)CSc1nc2scc(-c3ccco3)c2c(=O)n1CC=C`, the inhibition was 25.2% (active). `CSc1ncccc1C(=O)NCc1ccccc1Cl` showed an inhibition of -4.63%. With `O=C(CSc1nc2c(c(=O)[nH]1)CCCC2)N1CCCCC1` the inhibition was 3.4%. `CC1(C(=O)NS(=O)(=O)Cc2cccc(Cl)c2)CCN1C(=O)Cc1ccc(Cl)cc1Cl` (stereo unspecified) showed an inhibition of 1.42%. `O=C(/C=C/c1ccc([N+](=O)[O-])o1)NNC(=O)c1ccc(F)cc1` was tested, and the inhibition was 64.7% (active). In the case of `Cc1cccc(C(=O)Nc2c(-c3ccc(F)cc3)nc3ncccn23)c1`, the inhibition is reported as 0.67%. Molecule `CCOc1ccc(CCNC(=O)C2CCN(c3ccc(N4CCOCC4)nn3)CC2)cc1OCC` has an inhibition of -16.1%. In the case of `Cc1ccc(NC(=O)C(=O)NCC2CCN(C(=O)c3cccc([N+](=O)[O-])c3)CC2)cc1`, the inhibition is reported as -5.67%. In the case of `CCCCNc1c(-c2cccc(Sc3ccc(OC)cc3)c2)nc2ccccn12`, the inhibition is reported as 24.6% (active). For `COc1ccc(/C=C/CN2CCCC(C(=O)c3cc(F)ccc3F)C2)cc1` (stereo unspecified), the inhibition was 3.26%. Work on `Cc1ccc(S(=O)(=O)NCC2CCC(C(=O)N3CCOCC3)CC2)cc1` (stereo unspecified) yielded an inhibition of 9.49%. With `OCCCNc1nccc(-c2cc(Nc3cccc(Cl)c3)ncn2)n1` the inhibition was 29.2% (active). `O=C(/C=C/c1cccc([N+](=O)[O-])c1)OCC(=O)N1CCOCC1` gave an inhibition of -2.76%. For `O=C(Oc1ccccc1)Oc1ccc2c(c1)oc(=O)c1ccccc12`, the inhibition was 31.3% (active). In the case of `CN(C)CCNC(=O)c1ccc(Cl)c2cc3ccccc3nc12`, the inhibition is reported as 34.5% (active). `CCN(c1ccccc1)S(=O)(=O)c1ccc2[nH]c(=O)[nH]c2c1` gave an inhibition of -6.81%. `CC(C)(C)NC(=O)NC(=O)COC(=O)C1(C)CC1(Cl)Cl` (stereo unspecified) gave an inhibition of -0.21%. For `CN(C)C(=O)CCc1ccc2c3c([nH]c2c1)[C@]1(C)[C@@H](C(=O)N2CCCCC2)C[C@H](CC(=O)NCCC2=CCCCC2)C(=O)N1CC3`, the inhibition was -3.09%. Work on `Cn1cnc(S(=O)(=O)N2C[C@@H](O)COC[C@@H]3O[C@H](CC(=O)NC4CCC4)CC[C@H]32)c1` yielded an inhibition of 9.27%. Work on `COc1ccc(Cl)cc1NC(=O)COc1ccc2c(c1)OCO2` yielded an inhibition of 0.61%. In the case of `O=C(Cn1nnc(-c2ccccc2)n1)NC(=O)NC1CCCC1`, the inhibition is reported as 1.46%. In the case of `COc1ccc2c(Cl)c(-c3nnco3)sc2c1`, the inhibition is reported as 24.9% (active). `CC(=O)N1c2ccc(S(=O)(=O)N3CCCC(C(=O)Nc4ccc(C)cc4C)C3)cc2CC1C` (stereo unspecified) showed an inhibition of 6.63%. Molecule `N#Cc1ccccc1Sc1ccccc1C(=O)OCC(=O)NC1CCCCC1` has an inhibition of -7.2%. `CO[C@H]([C@H](C)/C=C/N(C)C=O)[C@@H](C)C(=O)CC[C@H](C)[C@H](O)[C@H](C)[C@H]1OC(=O)/C=C/C(C)=C/[C@H](O)[C@H](OC)C[C@@H]2C=CC[C@@H](C[C@H](OC)[C@@]3(CO3)[C@@H](OC)C[C@@H](OC)[C@@H]1C)O2` was tested, and the inhibition was 38% (active). `COc1ccc(Cn2cccc(NC(=O)Nc3ccc(C#N)cc3)c2=O)cc1` showed an inhibition of 4.26%. Work on `COc1ccc(S(=O)(=O)N2CCCC(C(=O)N3CCN(C)CC3)C2)cc1C` (stereo unspecified) yielded an inhibition of 2.94%. In the case of `Cc1ccc(N2C(=O)N3[C@@H]4c5ccccc5OC[C@@H]4[C@@H](c4ccccc4)[C@@]3(C)C2=O)cc1`, the inhibition is reported as -0.71%. For `CC(=O)c1sc2nc(SCC(=O)N3CCCCC3)[nH]c(=O)c2c1C`, the inhibition was 34.2% (active). For `CCC(=O)N1c2ccccc2NC2=C(C(=O)CCC2)C1c1ccco1` (stereo unspecified), the inhibition was -1.24%. In the case of `CCc1c(C)nc2cc(-c3cccs3)[nH]n2c1=O`, the inhibition is reported as 37.9% (active). Molecule `O=C(Nc1ccc(F)cc1)Nc1nnc([C@H]2C[C@H](O)[C@@H](CO)O2)s1` has an inhibition of 1.64%. `O=C(Nc1ccccc1Cl)/C(Cl)=C(\Cl)S(=O)c1ccccc1` (stereo unspecified) was tested, and the inhibition was 93.7% (active). `O=C(CCCOc1ccccc1)Nc1cccc(C(=O)O)c1` gave an inhibition of 2.69%. In the case of `CC(C)C(=O)N1CCC2(CC1)Oc1ccc(F)cc1C(=O)C21CC(c2ccccc2)=NO1` (stereo unspecified), the inhibition is reported as -0.07%. `CCc1cc(-c2n[nH]c(=S)n2CC(C)C)cs1` gave an inhibition of -0.39%. For `O=C(O)c1ccc(F)c(S(=O)(=O)Nc2ccccc2)c1`, the inhibition was -4.14%. Molecule `CC(=O)c1ccc(NC(=O)c2sc3nc4n(c(=O)c3c2C)CCCCC4)cc1` has an inhibition of 7.05%. For `O=C(COC(=O)c1cnccn1)Nc1ccc(Cl)cc1C(F)(F)F`, the inhibition was 5.86%. `CCOc1ccccc1OCCCNCc1ccccc1` showed an inhibition of -4%. Work on `CCC(C)NC(=O)c1nn(C)c(=O)c2ccccc12` (stereo unspecified) yielded an inhibition of -2.76%. For `CCCC[C@H]1C2CC(OC(=O)NCc3ccccc3)C(C2)[C@H]2CCCCN21` (stereo partly specified), the inhibition was -9.6%. For `Cc1c(NC(=O)CN2C(=O)C(=O)N(Cc3ccccc3)C2=O)c(=O)n(-c2ccccc2)n1C`, the inhibition was -0.02%. In the case of `CCOC(=O)C1(Cc2ccc(Cl)cc2)CCN(C(C)CCn2cccn2)CC1` (stereo unspecified), the inhibition is reported as -7.01%. For `CC(=O)Nc1cccc(OCC(=O)/C=C2\N(C)c3ccccc3C2(C)C)c1`, the inhibition was 29.7% (active). Molecule `CC/C(=N\O)C(C)(C)/[N+]([O-])=C/c1ccc(Br)cc1` has an inhibition of 10.7%. For `Cc1cccc(NC(=O)c2cc3c(C)nn(-c4ccccc4)c3s2)c1`, the inhibition was -2.71%. With `CCCc1nc(SCC(=O)Nc2ccc(S(=O)(=O)N(C)C)cc2)c2ccccc2n1` the inhibition was 52.8% (active). Molecule `O=C(Nc1ccc(Cl)cc1)c1cc2nc(C3CC3)cc(C(F)(F)F)n2n1` has an inhibition of -1.38%. `O=C(/C=C/c1cnc2ccccc2n1)NC1CCCCCC1` gave an inhibition of -28.9%. `CC(=O)c1c(C)[nH]c(C(=O)OCC(=O)Nc2c(C)n(C)n(-c3ccccc3)c2=O)c1C` showed an inhibition of 6.5%. In the case of `Cc1ccc(NC(=O)c2sc3nc(N)c(C#N)cc3c2N)cc1`, the inhibition is reported as 29.7% (active). Molecule `COC(=O)c1sccc1NC(=O)CC1C(=O)NCCN1C(=O)Nc1ccc(F)cc1F` (stereo unspecified) has an inhibition of 4.59%. For `COc1ccc(-c2cc(C(F)(F)F)nc(SCCC(=O)NCc3ccco3)n2)cc1`, the inhibition was -0.14%. With `COC(=O)[C@]12C[C@H](CC(=O)NCc3ccc(C)o3)C(=O)N(CCC3=CCCCC3)C1=C[C@H](C(C)(C)C)O[C@@H]2C` the inhibition was 7.81%. `Cc1ccc(SCC(=O)NNC(=O)c2ccc(S(C)(=O)=O)cc2)cc1` showed an inhibition of -1.94%. In the case of `COc1ncnc2c1ncn2CCCNCCN1CCOCC1`, the inhibition is reported as -1.3%. With `COc1ccc(CCNC(=O)COc2ccc3c(c2)OCO3)cc1` the inhibition was -3.21%. `CC(=O)c1nc(N2C(=O)C3CC=C(C)CC3C2=O)sc1C` (stereo unspecified) was tested, and the inhibition was 38.2% (active). `CCOC(=O)c1c(-c2ccccc2)oc2ccc(OC(=O)N(C)C)cc12` gave an inhibition of -3.58%. With `O=C(CN1C(=O)C2C3C=CC(C3)C2C1=O)Nc1nc(-c2ccccn2)cs1` (stereo unspecified) the inhibition was 2.72%. `CCC(C)NC(=O)N[C@@H](CCSC)C(=O)O` (stereo partly specified) was tested, and the inhibition was -4.34%. Molecule `Cc1ccc(-c2nc3ccccc3c(=O)n2-c2ccc(Br)cn2)cc1` has an inhibition of 0.03%. `Cc1noc(C)c1NC(=O)Nc1ccc2c(c1)C(=O)N([C@H](C)CO)C[C@H](C)[C@@H](CN(C)S(=O)(=O)c1cn(C)cn1)O2` showed an inhibition of 3.79%. Molecule `CC(=O)N1C[C@@H](CO)[C@@H](N(C)C(=O)c2ccco2)C[C@H]1c1ccccc1` has an inhibition of -3.63%. `O/N=C(\C[n+]1ccccc1)c1ccc(Br)cc1` was tested, and the inhibition was 6.16%. In the case of `CCN(Cc1ccncc1)C(=S)Nc1ccccc1C`, the inhibition is reported as 0.38%. `COc1ccc2c(c1)[C@@]13CCCCC1[C@@H](C2)NCC3` (stereo partly specified) showed an inhibition of 1.48%. `O=C(c1ccc(F)cc1)c1cn(Cc2ccc(F)cc2)c2cc3c(cc2c1=O)OCCO3` was tested, and the inhibition was 34.4% (active). `CCN(C(=O)[C@@H](C1CC1)[C@@H](O)c1ccc2ccccc2c1)c1ccccc1` was tested, and the inhibition was -3.85%. `CCCCNC(=O)c1onc(CSc2cccc(OC)c2)c1C(=O)O` showed an inhibition of 0.43%. For `COc1ccc(NC(=O)CN(C)C(=O)CNC(=O)C2CCCCC2)cc1`, the inhibition was 7.94%. `COC(=O)Cc1[nH]n(-c2nc3ccccc3s2)c(=O)c1C(C)=Nc1ccc(OC)cc1` was tested, and the inhibition was 32.6% (active). `CC(=O)N1c2ccc(S(=O)(=O)N3CCC(C(=O)NCc4ccc(F)cc4)CC3)cc2CC1C` (stereo unspecified) showed an inhibition of -0.57%. `Cc1cc(C(C)(C)C)cc(S(=O)(=O)Nc2ccc(C(=O)O)cc2)c1C` gave an inhibition of 0.8%. For `COC(=O)C(c1ccccc1)N1CCCCCC1` (stereo unspecified), the inhibition was -4.88%. Work on `O=C(COC(=O)CNC(=O)C1CCCCC1)Nc1cccc(F)c1` yielded an inhibition of -5.42%. In the case of `COCn1c(C(O)c2ccccc2)cc2ccccc21` (stereo unspecified), the inhibition is reported as 6.96%. `Cc1ccc(C)c(S(=O)(=O)N2CCCOC2CNC(=O)C(=O)NC2CCCCC2)c1` (stereo unspecified) showed an inhibition of -1.91%. `CN(Cc1c(F)cccc1Cl)S(=O)(=O)c1cccs1` was tested, and the inhibition was -6.92%. Work on `COC(=O)c1c(-c2cccs2)csc1NC(=O)CSc1ncnc2sc(C)c(C)c12` yielded an inhibition of -2.84%. `CC(C)(C)NC(=O)c1cccc(NC(=O)Cc2ccc(Br)cc2)c1` gave an inhibition of 11%. With `CCCn1c(=S)[nH]c2ccc(C(F)(F)F)cc21` the inhibition was 12.2%. Work on `CCN(CC(=O)NCc1ccc(Cl)cc1)C(=O)CSc1ccccc1` yielded an inhibition of 9.76%. Work on `O=C(N/N=C/c1c(O)n(C2CC2)c(=S)[nH]c1=O)c1ccccc1` yielded an inhibition of -3.29%. For `CCCCCCCC(=O)NC(Nc1ccccc1OC)C(Cl)(Cl)Cl` (stereo unspecified), the inhibition was 1.28%.
